Compound activity deposited in PubChem by The Scripps Research Institute Molecular Screening Center.
ssDAF12 agonist – S. stercoralis DAF-12 activation, primary screen | HEK293 ssDAF-12/GRIP1 lit1-tk-luc reporter, luminescence; % of 3 µM dafachronic acid response | 370,000 compounds, 1% hits | activation, % at 6.8 µM | AID 652126;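 active = activation above the mean over all tested compounds plus 3 SD, cut at about 0.9% in these data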;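 note: 0% = DMSO-only wells and 100% = 3 µM delta7-dafachronic acid wells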
hgDAF-12 ag – activates the H. glycines DAF-12 receptor ligand-binding domain; 370,000 compounds, 1.8% hits; activation, % at 6.8 µM; HEK293 GAL4-hgDAF12 UAS-luciferase reporter, agonist luminescence; normalized to butyrate control; AID 687014;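 active = activation above a cutoff set at the mean of all screened compounds plus 3 SD, cut at about 10% in these data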;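 note: 0% = DMSO wells and 100% = sodium butyrate wells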
DAX1 inh-1 – DAX1 (NR0B1) inhibition, primary screen; inhibition, % at 6.8 µM; 370,000 compounds, 1.1% hits; HEK293T StAR-luciferase reporter, SF-1/DAX-1 repression relief; AID 652010;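 active = inhibition above the mean over all tested compounds plus 3 SD, cut at about 3.6% in these data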;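 note: 0% = DAX-1 cells with DMSO and 100% = cells lacking DAX-1 with DMSO; higher inhibition means more luminescence from relief of DAX-1 repression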
GAA850 FXN act – activators of GAA850 frataxin (FXN) promoter | activation, % at 6 µM | AID 540364 | 360,000 compounds, 0.56% hits | HEK293 lucGAA850 FXN promoter luciferase reporter, 24 h; percent of 10 µM SAHA response;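 active = activation above the average of all compounds screened plus 3 SD, cutoff fixed separately per campaign, cut at about 7.5% in these data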;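 note: 0% = DMSO wells and 100% = 10 µM SAHA wells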
hcDAF12 agonist – activators of H. contortus DAF-12 nuclear receptor; HEK293 hcDAF-12 lit1-tk-luc reporter, luminescence; 0% DMSO, 100% Δ7-dafachronic acid; activation, % at 6.8 µM; 370,000 compounds, 1.4% hits;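 active = activation above the mean of all tested compounds plus 3 SD, cut at about 5.5% in these data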;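 note: 100% = response to 3 µM Δ7-dafachronic acid high control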
DAX1 inh-2 – inhibits human nuclear receptor DAX1; P51843; HEK293 Gal4-DAX1 luciferase reporter, luminescence; inhibition, % at 6.75 µM; 340,000 compounds, 0.99% hits;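 active = inhibition above the mean over all tested compounds plus 3 SD, cut at about 4.2% in these data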;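 note: 0% = DAX1-transfected cells with DMSO and 100% = empty-vector control cells with DMSO; inhibition shows as a rise in luminescence from relieved DAX1 repression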
Target sequence (P51843 207-470 limits assumed): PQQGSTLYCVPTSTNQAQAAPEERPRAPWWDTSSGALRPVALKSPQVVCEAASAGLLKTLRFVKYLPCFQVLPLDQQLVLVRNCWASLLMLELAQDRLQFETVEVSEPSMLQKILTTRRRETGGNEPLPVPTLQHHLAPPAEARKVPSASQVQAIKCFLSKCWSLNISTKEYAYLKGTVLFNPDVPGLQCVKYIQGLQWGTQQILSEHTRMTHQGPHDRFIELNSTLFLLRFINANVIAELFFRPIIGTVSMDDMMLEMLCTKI
* = called active by the depositor; x = no result given. An excerpt weighted towards active compounds, which were near 4.5% of everything screened.

SMILES	ssDAF12 agonist	hgDAF-12 ag	DAX1 inh-1	GAA850 FXN act	hcDAF12 agonist	DAX1 inh-2
N/C(=N\OC(=O)Cc1ccccc1)c1ccccn1	-0.6	11.8*	0.9	3.5	0.4	0.1
N#Cc1nc(Cc2ccccc2)oc1N1CCCC1	-1.0	2.4	0.5	3.2	-1.2	6.2*
CCOC(=O)[C@]12CCCC=C1N(Cc1cccc3ccccc13)C(=O)[C@H](CC(=O)N1CCSCC1)C2	-0.9	-3.9	-0.3	x	-2.6	x
CC(=O)Nc1nc2ncccn2c1-c1ccc(C)cc1	-0.9	-1.4	-0.2	x	-0.7	x
COc1cccc(CNC(=S)OC2CCC23CCC(c2ccccc2)CC3)c1 (stereo unspecified)	-0.7	-1.1	-0.8	x	-1.3	x
C/C(=N\NC(=O)c1c(Cl)cnn1C)c1ccc(NC(=O)c2ccc(Br)o2)cc1	-0.5	8.0	6.3*	2.1	1.3	0.1
COc1ccc(CN[C@@H]2CC[C@@]34CCCN3C(=O)CCC[C@H]4C2)cc1OC	-1.5	1.8	x	x	-0.4	x
N#C/C(=C\c1ccccc1O)C(=O)Nc1ccccn1	0.7	4.3	0.2	3.0	5.8*	1.2
O=C(COc1ccc(F)cc1Br)N1CCc2ccccc21	0.1	10.7*	3.0	4.5	1.2	1.9
CC(C)(C)c1ccc(-c2cc(C(=O)NNC(=O)Nc3ccccc3)c3ccccc3n2)cc1	0.6	11.2*	3.9*	6.1	3.9	2.7
Cc1ccc(-n2c(SCC(=O)NN=Cc3c[nH]c4ccccc34)nnc2-c2ccccc2)cc1	-0.2	-1.6	-0.5	x	1.3	x
C/C(=N\NC(=O)c1ccco1)c1ccc(-c2ccccc2)cc1	0.0	12.8*	1.3	1.9	1.5	1.6
O=C(Nc1ccccc1)c1cccc(N2CCCC2=O)c1	-1.0	12.3*	0.2	4.1	2.2	0.3
c1ccc(CNc2ncnc3c2cnn3-c2ccccc2)cc1	-1.6	7.1	1.3	-1.9	-0.8	0.3
O=C(NCCN1CCOCC1)c1cc([N+](=O)[O-])ccc1Cl	-0.7	2.9	-0.1	1.2	-1.8	0.2
O=C(O)Cn1c(=S)sc2ccccc21	1.0*	2.0	1.4	1.3	2.4	0.7
Cc1ccc2nc(-c3ccc(CN4CCC5(CC4)CNc4ccccc45)cc3)c(-c3ccccc3)nc2c1	-1.5	4.4	-0.8	x	-0.2	x
CCOC(=O)c1ccc(NC(=O)NC2=NCCS2)cc1	-0.6	11.2*	1.1	3.9	1.1	0.0
CC(C)=CC([C@]12C[C@H](CO)N[C@@H]1Nc1ccccc12)S(=O)(=O)c1ccccc1 (stereo partly specified)	-0.1	-3.2	x	x	1.0	x
CC(=O)Nc1ccc(O)c(-c2nc3ccccc3s2)c1	0.0	14.4*	0.6	4.3	4.1	-1.2
COc1cc(/C=C/C(=O)OC(C)C(=O)NC2CCCCC2C)cc(Cl)c1OC (stereo unspecified)	-1.1	-1.2	0.2	1.5	-0.6	6.9*
O=C(c1cc(-c2cccc(Cl)c2)on1)N1CCOCC1	0.7	11.0*	0.6	4.2	0.9	-0.1
Cc1ccc(OCC(=O)Nc2ccccc2F)cc1	0.1	12.8*	1.6	1.5	4.3	6.1*
CCOc1ccc2nc(NC(=O)CN3C(=O)C4CCCCC4C3=O)sc2c1 (stereo unspecified)	-0.9	5.9	3.7*	2.1	0.3	-0.1
COc1ccc(CNS(=O)(=O)c2cc3c(cc2Br)CC(C)N3C(C)=O)cc1 (stereo unspecified)	-1.4	-2.2	-0.6	x	-0.7	x
SMILES	ssDAF12 agonist	hgDAF-12 ag	DAX1 inh-1	GAA850 FXN act	hcDAF12 agonist	DAX1 inh-2
COc1ccc(C2Nc3ccccc3C(=O)N2Cc2ccc(C)o2)cc1COc1c(C)cccc1C (stereo unspecified)	-1.9	0.5	x	x	1.1	x
Cc1cccc(C(=O)NNC2=C(C(=O)C(F)(F)F)CCC2)c1O	0.0	11.9*	0.6	-4.4	3.4	1.5
COc1ccc2c(=O)c3ccccc3oc2c1	-1.2	10.2	2.6	3.5	1.6	4.2
C/C(CC(=O)Nc1ccc(Cl)cc1C(F)(F)F)=N\NC(N)=S	-1.5	-0.6	-0.6	-0.2	-0.2	x
CC(=O)Nc1ccc(Nc2cc(C)nc3c(-c4ccccc4)cnn23)cc1	-2.1	-9.4	-1.2	-8.3	-4.2	0.1
N#CC1CCN(C(=O)c2ccc3c(Cl)c4c(nc3c2)CCCC4)CC1	-1.3	2.4	4.4*	1.9	-2.4	0.8
CC(/C=N/NC(=O)Cc1cccs1)=C\c1ccco1	-0.9	4.0	1.0	-0.5	1.7	-0.5
COCCN1Cc2cccc(C(=O)Nc3ccc(S(=O)(=O)N4CCCCCC4)cc3)c2C1=O	1.5*	0.4	0.2	0.9	-2.1	-0.3
CC(C)c1ccc(OCCCN2CCC(C(O)(c3ccccc3)c3ccccc3)CC2)cc1	-0.7	0.4	-0.5	x	-1.7	x
Cc1ccc(C=Nc2ccccc2C(N)=O)cc1	-0.4	11.8*	0.1	-1.3	5.9*	1.2
O=S1(=O)c2ccc(N3CCN(Cc4ccccc4F)CC3)cc2Oc2ccccc2CN1Cc1cn(Cc2cccc(C(F)(F)F)c2)nn1	-1.1	-0.5	-1.6	x	-1.6	x
Cc1onc(-c2ccccc2)c1C(=O)OCC(=O)N1CCCCC1	-1.4	5.6	-0.5	-0.9	-0.4	0.4
CN1CCN(C(=S)c2ccc(-c3cccc([N+](=O)[O-])c3)o2)CC1	-0.6	9.8	1.6	3.8	6.5*	7.9*
CC(C)c1nnc(NC(=O)c2sc3ccccc3c2Cl)s1	-0.1	9.7	1.1	-0.5	5.9*	2.6
O=C(Nc1nc2ccccc2[nH]1)c1ccc(Cl)cc1	0.3	9.9	0.5	-4.9	5.8*	-3.4
Cc1nc(NC(=O)/C=C/c2ccccc2)sc1C(=O)N(C)C	-0.6	10.5*	0.6	2.5	4.0	0.3
Cc1onc(-c2c(Cl)cccc2Cl)c1NC(=O)NN(C)C	-1.5	2.7	0.5	0.2	-0.3	3.5
COc1ccc(NC(=O)c2ccc3[nH]c(=O)c(=O)[nH]c3c2)c(OC)c1	-0.8	-0.4	-0.4	-0.3	-0.6	-0.4
O=C(OC(c1ccccc1)c1nccc2ccccc12)c1ccccc1 (stereo unspecified)	-2.8	-16.8	-5.1	-10.6	-6.1	1.2
CCc1nc(N2CCN(C(=O)CCl)CC2)c2c3c(sc2n1)CC(C)CC3 (stereo unspecified)	-0.6	0.5	-0.5	1.9	-0.5	4.4*
CC(=O)C1(C(=O)NC2CCCC2)CC(c2ccccc2C(F)(F)F)=NO1 (stereo unspecified)	-1.2	0.1	-0.6	x	-1.7	x
CCOC(=O)Cc1c(-c2cccc(Br)c2)nc2c3ccccc3ccn12	1.4*	4.5	-1.6	x	6.1*	x
NC(=O)C1(N2CCCCC2)CCN(S(=O)(=O)c2cc(Cl)ccc2Cl)CC1	-0.5	-1.2	0.8	-0.4	2.0	4.6*
COc1ccc(-c2cc(-c3nnc(SCC(=O)N4CCOCC4)n3N)[nH]n2)cc1	-1.3	2.6	0.3	x	-1.1	x
